# Screening data: PubChem BioAssay, National Center for Advancing Translational Sciences (NCATS)
# Rows were chosen to be rich in hits. Some 1.1% of all compounds tested hit in one or more screens of this group.
# PI4K2A inh = qHTS for small molecular inhibitors of PI4K2A; actives 0.13% (n = 420,000); activity change, negative = inhibition, % at 76.9 µM; AID 1346378, 2018; purified PI4K2A, ADP-Glo luminescence, 1 h; stronger effect = lower value; in the data active = activity change below about -50%; inconclusive = mostly about -30% to -49%;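 note: -100% = wells without enzyme as full effect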
#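 PI4K2A activity was measured by ADP-Glo luminescence: enzyme (4 ug/mL stock) and phosphatidylinositol (1.2 mM stock) in Tris pH 7.5/MgCl2/EGTA/Triton X-100 buffer were reacted with ATP (300 microM stock) for one hour at ambient temperature.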
# Integrin act MD = qHTS for Activators of Integrin-Mediated Alleviation for Muscular Dystrophy; alpha7betagal myoblasts, beta-gal FDG fluorescence, 48 h; Potency, µM (series often up to 38.3 µM), for the others: at the highest dose activation, hits mostly activators; actives 0.064% (n = 350,000); AID 624291, 2012;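 note: potency is the fitted concentration of half-maximal effect; 100% = response of the positive control SU9516; nearly all actives have a fitted effect of over 60% in size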
#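 Alpha7betagal+/- myoblasts (passage 13) were plated 16-24 hr, then exposed to compounds (1:260 dilution of DMSO stock) for 48 hours at 37C. After MPER lysis, β-galactosidase reporter activity was read as FDG fluorescence (ex 480/em 540) after 30 minutes.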
# TrxR1 substrate = qHTS Assay for Substrates of Mammalian Selenoprotein Thioredoxin Reductase 1 (TrxR1): qHTS. purified TrxR1 substrate turnover, NADPH consumption readout. actives 0.01% (n = 390,000). Potency, µM (highest dose often 114 µM), for the others: at the top dose activity change, negative = substrate turnover; note: potency is the fitted concentration of half-maximal effect; nearly all actives have a fitted effect of over 50% in size
# Target sequence (O89049 whole entry, looked up): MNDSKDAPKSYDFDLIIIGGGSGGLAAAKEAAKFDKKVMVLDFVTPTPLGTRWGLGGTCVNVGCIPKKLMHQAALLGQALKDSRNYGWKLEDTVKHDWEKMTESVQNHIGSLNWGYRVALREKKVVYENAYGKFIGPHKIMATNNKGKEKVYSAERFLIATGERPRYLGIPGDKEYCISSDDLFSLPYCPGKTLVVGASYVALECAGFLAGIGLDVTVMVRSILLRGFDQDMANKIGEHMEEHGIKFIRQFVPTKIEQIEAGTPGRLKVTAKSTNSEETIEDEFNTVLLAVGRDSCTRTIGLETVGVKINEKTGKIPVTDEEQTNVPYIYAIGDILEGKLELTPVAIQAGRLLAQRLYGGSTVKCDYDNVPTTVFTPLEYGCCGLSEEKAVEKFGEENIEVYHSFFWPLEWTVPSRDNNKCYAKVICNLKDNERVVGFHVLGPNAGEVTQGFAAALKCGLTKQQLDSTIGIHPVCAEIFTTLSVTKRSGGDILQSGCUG
#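 Rat TrxR1, dispensed at 90 nM, was prereduced with 400 uM NADPH (final) for 5 min at ~22 deg C, then incubated with compound 15 min before 400 uM selenite. A first-read NADPH fluorescence drop versus no-compound background flagged substrates.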
# GALK inh = qHTS Assay for Inhibitors of Human Galactokinase (GALK). Potency, µM (titrated, usually from 57.5 µM), for the others: top-dose activity change, negative = inhibition, actives largely listed as inhibitors. Purified GALK, Kinase-Glo residual ATP luminescence. actives 0.007% (n = 270,000). AID 1868, 2009. P51570; note: potency is the fitted concentration of half-maximal effect
#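 Quantitative HTS: GALK 5 nM, ATP 35 uM, galactose 100 uM, 1 h room temperature, then luciferase-based ATP detection.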
# LDHA inh = qHTS assay for inhibitors of human lactate dehydrogenase; actives 0.15% (n = 480,000); purified LDHA, NADH/diaphorase-resazurin fluorescence; stronger effect = lower value; L-lactate dehydrogenase A chain (Homo sapiens), P00338; activity change, % (values are at about 110 or 230 µM); AID 1347041, 2019; in the data active = activity change below about -30%; inconclusive = mostly about -25% to -30%;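 note: plate controls were DMSO wells for no effect and wells without enzyme for full effect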
#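 Resorufin fluorescence (ex540/em590), read at 0 and 20 min after diaphorase/resazurin addition, reports the NADH left after a 5 min room-temperature reaction of 2 nM human LDH5 with 0.06 mM NADH and 0.2 mM pyruvate.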
# TrxR1 inh = qHTS Assay for Inhibitors of Mammalian Selenoprotein Thioredoxin Reductase 1 (TrxR1): qHTS | AID 588453, 2011 | actives 1% (n = 390,000) | Thioredoxin reductase 1, cytoplasmic (Rattus norvegicus), O89049 | Potency, µM (top dose mostly 114 µM), for the others: top-dose activity change, negative = inhibition, most hits filed as inhibitors | recombinant rTrxR1, NADPH fluorescence consumption, selenite substrate; note: potency is the fitted concentration of half-maximal effect; nearly all actives have a fitted effect of over 65% in size
#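 Rat TrxR1 (90 nM in the dispensed reagent) was pre-reduced with 400 uM NADPH for 5 min at room temperature, then incubated with compound for 15 min. After 400 uM selenite was added, NADPH fluorescence (Ex 340/Em 450 nm) was followed for 8 min.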
# An asterisk follows results filed as active; u = inconclusive; x = not tested or not shown; [ ] = dose if it differs, or a comment. Unless noted, calls come from the whole dose curve; as a rule, active = well fitted curve in the direction sought with a large enough effect; inconclusive = small, poorly fitted or top-dose-only effect, or another doubt; inactive = no such curve, though single readings can be large; an effect the other way counts as inactive or inconclusive. Unless noted, % is set by controls: 0 for no effect and ±100 for the full control effect.
SMILES,PI4K2A inh,Integrin act MD,TrxR1 substrate,GALK inh,LDHA inh,TrxR1 inh
COc1ccccc1OCc1cc(C(=O)N(C)CCC2CCOCC2)no1,3,14%,x,x,-1,x
CCOC(=O)/C=C1\CN(Cc2ccc(OC)cc2)S(=O)(=O)c2ccc(C(F)(F)F)cc21,x,x,-6%,x,x,25µM*
CCCCn1c(SCC(=O)Nc2sc3c(c2C(N)=O)CCC3)nnc1-c1ccccc1,-10,-10%,11%[57.1 µM],x,-9,35µM*
CCOc1cc(/C=C\[N+](=O)[O-])ccc1OCC(=O)N1CCOCC1,-1,-62%,8%[57.1 µM],0%,4,8.9µM*
Cc1cccc(C)c1NC(=O)CSc1nnc(-c2ccco2)c(-c2ccco2)n1,-22,-22%,4%,-1%,13,3.2µM*
COC(=O)C1=NNC2(c3ccc(C)cc3)C(=O)N(c3ccc(C)cc3)C(=O)C12 (stereo unspecified),-1,-6%,-5%,10%,-12,10%[57.1 µM]
O=C(CCCC(=O)OCC(=O)c1ccc(Br)cc1)OCC(=O)c1ccc(Br)cc1,x,x,x,x,-6,x
CC1(C)Cc2c(C#N)c(OCC(=O)c3ccc(Cl)cc3)nc(-c3ccoc3)c2CO1,4,-16%,3%,-1%,3,-25%
Cc1ccc(S(=O)(=O)N(CC(=O)N2CCc3ccccc3C2)Cc2ccc(Cl)cc2)cc1,x,x,x,x,14,x
Cc1cccc(NC(=O)c2cc3c(s2)CCC3)c1C,x,x,x,x,8,x
Cc1ccc(NCCC(=O)c2ccc(Cl)cc2)cc1C,3,-1%,14%,0%,-1,50µM*
CCn1nc([N+](=O)[O-])c(C(C#N)c2nc3cc(C(F)(F)F)ccc3s2)c(Cl)c1=O (stereo unspecified),-25,-33%,-9%,-10%,8,32µM*
CCCCCOc1ccc(C(=O)Nc2cccc3cccnc23)cc1,x,x,x,x,1,x
COC(=O)Cn1c(Br)nc2c1c(=O)n(C)c(=O)n2C,x,x,x,x,-35*,x
O=C(NCN1CCc2ccccc2C1)c1cnccn1,7,-26%,-4%,6%,-1,20µM*
CCn1c(C)[n+](CCCS(=O)(=O)[O-])c2cc(Cl)c(Cl)cc21,4,10%,21%[57.1 µM],0%,-46*,2%[57.1 µM]
CCc1ccc(-c2nc(CS(=O)CC(=O)O)c(C)o2)cc1 (stereo unspecified),-6,-10%,-12%,x,-4,3.5µM*
CCOC(=O)c1ccc(OCC(O)CNCCCn2nc(C)cc2C)cc1 (stereo unspecified),x,x,x,x,-4,x
Cc1cc(C)c2c(c1)[C@@H]1C=CC[C@@H]1[C@H](c1ccc(S(=O)(=O)N3CCOCC3)cc1)N2,8,-16%,-4%,-1%,0,2.8µM*
CC(=O)Oc1ccc2c(=O)c(Oc3ccc(F)cc3)c(C(F)(F)F)oc2c1,x,x,x,x,3,x
O=C1CCCc2c1cc(C(=O)NC1CCCC1)c(=O)n2-c1ccc(C(F)(F)F)cc1,x,x,x,x,22,x
N#CCC(=O)N/N=C/c1ccc(Sc2nc3ccccc3s2)o1,7,-15%,-10%,4%,-48*,u
CNc1ccc(Br)cc(C(=O)/C=C/c2cccc(OC)c2)c1=O,-11,-70%,-5%,-3%,13,13µM*
COc1cc(CN2CCN(Cc3ccco3)CC2)cc(OC)c1,2,-22%,4%,-1%,-32*,13%
O=C(O)C/C(=C/c1cccc(O)c1)c1nc2ccccc2o1,x,x,x,x,-4,x
SMILES,PI4K2A inh,Integrin act MD,TrxR1 substrate,GALK inh,LDHA inh,TrxR1 inh
CCCC(=O)NC1=C(Cl)C(=O)c2ccccc2C1=O,-12,0%,1%[11.4 µM],x,43,0.4µM*
O=c1sc(/C=N/Nc2ccccc2)c(Cl)n1Cc1ccccc1,16,-1%,7%[57.1 µM],2%,-4,13µM*
CCCCN(C)C(=O)c1cc2cc3ccc(OC)cc3nc2s1,-55*,15%,42%,5%,1,-14%
CCOc1ccc(NC(=O)c2oc3ccccc3c2NC(=O)CC)cc1,x,x,x,-5%,x,x
COc1ccc(C(=O)N2CCN(Cc3nc(N)c4ccccc4n3)CC2)cc1,x,x,x,x,6,x
CN(C)C(=O)N1CCN(S(=O)(=O)c2ccc3ccccc3c2)CC1,-4,50%,-11%,-4%,-5,-8%
O=C(CSc1ccc(-c2ccco2)nn1)NCc1ccc(F)cc1,-3,6%,7%,0%,4,50µM*
COc1ccc(C2=NS(=O)(=O)N(C)C(C(=O)Nc3ccn(Cc4ccccc4C)n3)=C2)cc1,x,x,x,x,4,x
COC(=O)C1=C(C)OC(N)=C(C#N)C1c1ccco1 (stereo unspecified),5,-12%,0%,1%,0,1%
COc1ccc(-n2nnnc2C2CCN(S(=O)(=O)c3cc(OC)ccc3OC)CC2)cc1,x,x,x,x,0,x
COC(=O)N1CCN(c2ccc(OC)cc2)CC1,-2,21%,3%,-1%,4,10%
C=C(C1=CCN(S(=O)C(C)(C)C)[C@H]1CCO)c1ccccc1 (stereo partly specified),-1,-2%,2%,x,-6,u
Cc1cccc(N(Cc2cc3ccc(C)cc3[nH]c2=O)C(=O)c2ccco2)c1,-1,8%,3%,0%,0,35µM*
Cc1occc1C(=O)NCc1ccc2c(c1)OCO2,-3,-4%,-4%,-3%,-7,-7%
CCOC(=O)c1sc2nc3n(c(=O)c2c1C)CCC(C)CC3 (stereo unspecified),-2,-27%,8%,1%,-9,0%
CCCC(=O)Nc1nnc(S(=O)(=O)N(C)Cc2ccco2)s1,-6,-23%,-3%,-2%,-3,40µM*
Cc1ccc(CNC(=O)C2CCN(S(=O)(=O)c3cccs3)CC2)cc1,0,17%,-9%,-1%,-9,2%[57.1 µM]
CCOC(CNC(=O)CS(=O)Cc1nc(-c2cccc(OC)c2)oc1C)OCC (stereo unspecified),x,x,x,x,3,x
Cc1ccc(C)c(OCCCC(=O)O)c1,0,30%,13%[57.1 µM],-2%,1,-4%[57.1 µM]
C=CCn1c(SCc2nc3ccccc3nc2C)nnc1-c1ccoc1C,-19,6%,0%,6%,3,45µM*
COc1cc(/C=C(/C#N)c2ccc(C(F)(F)F)cn2)cc(OC)c1O,x,x,x,x,7,x
